# Results filed as inconclusive are left out. The source made the active and inactive calls. Calls follow the shape of the dose curve; as a rule, active = well fitted cell-killing curve with a large enough effect; inconclusive = small, poorly fitted or top-dose-only effect; inactive = flat fitted curve, though single readings scatter.
# Test: Cell Viability - LYMP2-019 (AID 973); also: nearly all actives have a fitted effect of over 55% in size;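 as to activity change, negative = cytotoxicity: 0% = DMSO alone and full effect = 92 µM tetraoctylammonium bromide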
# Settings: LYMP2-019 lymphoblastoid cell line viability; series mostly up to 92.2 µM; activity change, negative = cytotoxicity: at the top concentration
# Source text: NIH Chemical Genomics Center [NCGC]
# NIH Molecular Libraries Screening Centers Network [MLSCN]
# National Institutes of Environmental Health Sciences [NIEHS]
# National Toxicology Program [NTP]
# We have developed a 1536-well cell-based assay for quantitative high throughput screening (qHTS) against a number of cell lines to determine in vitro cytotoxicity of small molecules. This particular assay uses a human lymphoblastoid cell line (LYMP2-019) purchased from Coriell Institute for Medical Research.
# NCGC Assay Protocol Summary:
# The CellTiter-Glo luminescent cell viability assay (Promega) is a homogeneous method to measure the number of viable cells in culture. The end point readout of this assay is based on quantitation of intracellular ATP, an indicator of metabolic activity, using the luciferase reaction. Luciferase catalyzes the oxidation of beetle Luciferin to oxyluciferin and light in the presence of ATP. The luminescent signal is proportional to amount of ATP present.
# Using the CellTiter-Glo luminescent cell viability assay, the amount of cellular ATP was measured in the lymphoblastoid cell line with complete culture medium following compound treatment for 24 hours. The assay was performed in opaque white Kalypsys 1536-well plates. In the screen, tetraoctylammonium bromide was used as positive control. Library compounds were measured for their ability to cause acute toxicity in the cell line, as reflected by a decrease in intracellular ATP levels, in a concentration-dependent manner. […] AC50 values were determined from concentration-response data modeled with the standard Hill equation.
# qHTS protocol for CellTiter Glo lymphoblastoid cellular assay
# [Step] [Parameter] [Value] [Description]
# 1. Reagent; 5 uL; 2500 lymphoblastoid cells/well
# 2. Time; 5 hr; 37 C incubation
# 4. Controls; 23 nL; Tetraoctylammonium bromide 6.4pM to 92 uM
# 5. Time; 24 hr; 37 C incubation
# 6. Reagent; 5 uL; CellTiter Glo reagent
# 7. Time; 30 min; Room Temperature
# 8. Detection; Luminescence; Viewlux plate reader
# Keywords: cell viability, cytotoxicity, lymphoblastoid cell line, luminescence, NTPHTS, NTPHTS_NCGC, NIEHS, DSSTox, MLSMR, MLSCN, NIH Roadmap, qHTS, NCGC
# Potency is read from the fitted curve at half-maximal effect.
SMILES,"activity change, negative = cytotoxicity",Potency
CC1=CCC2CC1C2(C)C (centres undefined),-10.7% (inactive),
CO/N=C(/C(=O)N[C@@H]1C(=O)N2C(C(=O)O)=C(COC(N)=O)CS[C@H]12)c1ccco1,-12.9% (inactive),
CC(C)O,-8.58% (inactive),
OB(O)O,-0.115% (inactive),
Cc1ncc[nH]1,0.96% (inactive),
NCCN,-4.44% (inactive),
Nc1nccs1,-2.04% (inactive),
OCC(O)CO,,inactive
Nc1ncnc2c1ncn2[C@H]1CC[C@@H](CO)O1,-16.5% (inactive),
OCc1ccccc1,4.31% (inactive),
O=P(O)(O)O,12.6% (inactive),
CO,4.14% (inactive),
CCCCO,,inactive
CCOC(C)OCC,-15.9% (inactive),
C=C1C(CCl)(CCl)C2(Cl)C(Cl)C(Cl)C1(Cl)C2(Cl)Cl (centres undefined),,39.8 µM (active)
O=c1n(CC2CO2)c(=O)n(CC2CO2)c(=O)n1CC1CO1 (centres undefined),,39.8 µM (active)
CCCCC,-5.37% (inactive),

SMILES,"activity change, negative = cytotoxicity",Potency
OCl,-1.1% (inactive),
CC[C@H]1OC(=O)[C@H](C)[C@@H](O[C@H]2C[C@@](C)(OC)[C@@H](O)[C@H](C)O2)[C@H](C)[C@@H](O[C@@H]2O[C@H](C)C[C@H](N(C)C)[C@H]2O)[C@](C)(O)C[C@@H](C)CN(C)[C@H](C)[C@@H](O)[C@]1(C)O,-25.1% (inactive),
C[C@H](CCC(=O)O)[C@H]1CC[C@H]2[C@@H]3[C@H](O)C[C@@H]4C[C@H](O)CC[C@]4(C)[C@H]3C[C@H](O)[C@]12C,0.433% (inactive),
Nc1ccc(N=Nc2ccccc2)c(N)n1,-24.4% (inactive),
CC/C=C\C/C=C\C/C=C\CCCCCCCC(=O)O,,50.1 µM (active)
COC(=O)c1ccccc1O,-7.89% (inactive),
Oc1cccc(O)c1O,-27.1% (inactive),
Oc1ccc(/C=C/c2cc(O)cc(O)c2)cc1,-19.8% (inactive),
C/C=C/C=C/C(=O)O,3.22% (inactive),
Cc1ccc(S(=O)(=O)O)cc1C,4.13% (inactive),
OC[C@H]1O[C@@H]2O[C@H]3[C@H](O)[C@@H](O)[C@@H](O[C@H]4[C@H](O)[C@@H](O)[C@@H](O[C@H]5[C@H](O)[C@@H](O)[C@@H](O[C@H]6[C@H](O)[C@@H](O)[C@@H](O[C@H]7[C@H](O)[C@@H](O)[C@@H](O[C@H]1[C@H](O)[C@H]2O)O[C@@H]7CO)O[C@@H]6CO)O[C@@H]5CO)O[C@@H]4CO)O[C@@H]3CO,1.4% (inactive),
NC(N)=O,4.63% (inactive),
CC1=CC(=O)NS(=O)(=O)O1,-0.146% (inactive),
[O-][N+](=Nc1ccccc1)c1ccccc1,-3.22% (inactive),
C[C@H](CCC(=O)O)[C@H]1CC[C@H]2[C@@H]3CC[C@@H]4C[C@H](O)CC[C@]4(C)[C@H]3C[C@H](O)[C@]12C,-8.18% (inactive),
ClC(Cl)Cl,-4.33% (inactive),
c1ccc2ccccc2c1,-6.38% (inactive),

# — PubChem BioAssay (NCATS)
